Source: PubChem (Broad Institute)
RAD54 inh = RAD54 (human) branch migration inhibition; Q92698; RAD54 Holliday junction branch migration, FAM/BHQ fluorescence; inhibition, % at 10.4 µM; actives 0.14% (n = 360,000); AID 602329;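 active = mean normalized replicate activity at least 40 and at least half of replicates scoring 40 or more; inconclusive = only one of the two criteria met; inactive = mean below 40 and under half of replicates reaching 40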;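 also: inhibitors cause a drop in the FAM fluorescence signal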
DENV2 CPE = protects cells from dengue virus 2 cytopathic effect. CPE inhibition, % at 9.99 µM. AID 651640. DENV2-infected cells, cytopathic effect rescue, plate reader. actives 1.7% (n = 350,000); in the data active = CPE inhibition above about 20%, passing the limit was not always enough; inconclusive = no clear call, values can overlap the other calls; tested in BHK-21 cells
dFosB activator = enhances mouse delta FosB homodimer DNA binding. activation, % at 25 µM. purified delta FosB, TAMRA-CDK5 oligo fluorescence polarization; percent of positive-control signal above neutral wells. actives 0.99% (n = 340,000);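 active = mean activation above about 17%, with every replicate also reaching it, limit read from the data, passing the limit was not always enough; inconclusive = only one of the two conditions met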
RAD52 inh = inhibitors of human RAD52 DNA annealing; P43351; recombinant RAD52 DNA annealing, FRET fluorescence; inhibition, % at 18.7 µM; actives 0.46% (n = 360,000); AID 651710;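 active = every replicate showing at least 50% inhibition; inconclusive = mean inhibition at least 50% but not in every replicate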
MLL AF4-AF9 inh = blocks AF4 peptide binding to human AF9. P42568. AlphaScreen, biotin-AF4 peptide binding to FLAG-AF9. inhibition, % at 10 µM. actives 0.47% (n = 350,000). AID 651704;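 active = every replicate reaching a set inhibition limit, whatever the replicate mean, cut at about 25% in these data; inconclusive = mean inhibition reaches that limit but some replicates miss it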
Target sequence (P42568 whole entry, looked up): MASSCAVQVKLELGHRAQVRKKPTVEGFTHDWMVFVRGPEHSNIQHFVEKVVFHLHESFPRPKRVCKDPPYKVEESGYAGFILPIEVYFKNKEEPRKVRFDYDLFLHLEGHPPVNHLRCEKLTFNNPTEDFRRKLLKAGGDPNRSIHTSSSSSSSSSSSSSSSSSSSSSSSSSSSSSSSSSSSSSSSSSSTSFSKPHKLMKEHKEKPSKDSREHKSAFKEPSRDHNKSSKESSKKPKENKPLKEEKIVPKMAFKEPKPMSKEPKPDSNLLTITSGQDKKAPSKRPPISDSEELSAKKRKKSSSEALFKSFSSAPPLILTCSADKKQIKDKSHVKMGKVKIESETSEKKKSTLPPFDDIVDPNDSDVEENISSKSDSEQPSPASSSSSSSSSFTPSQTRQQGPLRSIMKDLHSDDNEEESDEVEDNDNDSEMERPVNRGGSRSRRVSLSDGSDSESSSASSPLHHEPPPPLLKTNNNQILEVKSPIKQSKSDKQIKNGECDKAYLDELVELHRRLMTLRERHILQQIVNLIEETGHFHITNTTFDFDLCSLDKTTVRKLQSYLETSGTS
GSIS activator = GLuc luminescence reporter in INS-1E cells, primary screen for activators of glucose-dependent secretion of insulin; actives 0.61% (n = 370,000); INS-1E GLuc reporter insulin secretion, 2-3 h; activation, % at 16.6 µM;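 active = lowest replicate activation of at least 40%, so every replicate reaches that level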
Numbers stand for hits; – = inactive; ? = inconclusive; · = no result given. Sampled rows, rich in hits. Any-hit rate of the full collection: about 3.1%.

SMILES	RAD54 inh	DENV2 CPE	dFosB activator	RAD52 inh	MLL AF4-AF9 inh	GSIS activator
C[C@@H]1CCCCO[C@@H](CN(C)C)[C@H](C)CN([C@@H](C)CO)C(=O)c2cc(NS(=O)(=O)c3ccccc3)ccc2O1	–	–	·	–	–	–
CCN1/C(=C/c2cccc[n+]2C)Sc2ccc(OC)cc21	–	–	–	–	–	–
C/C=C/c1ccc([C@@H]2[C@@H](CO)N(C(C)=O)C23CN(C(=O)NC2CCCCC2)C3)cc1	·	–	·	–	–	–
O=C(C1CC1)N1CC[C@@H]2[C@H]1c1cc(C#Cc3ccc(F)cc3)ccc1N[C@@H]2CO	–	27	·	·	·	–
CS(=O)(=O)N1[C@@H]2c3ccc(-c4ccc(F)cc4)c(=O)n3C[C@H]1[C@H](CO)[C@H]2C(=O)NCC1CC1	–	121	·	–	–	–
CCC(=O)Nc1ccc2c(c1)C(=O)N(C)C[C@@H](OC)[C@@H](C)CN(Cc1cncnc1)[C@@H](C)CO2	·	·	·	·	·	–
C[C@@H]1CCCCO[C@@H](CN(C)S(=O)(=O)c2ccc(F)cc2)[C@@H](C)CN([C@@H](C)CO)C(=O)c2cc(NC(=O)c3ccccc3)ccc2O1	–	92.9	·	–	–	–
COCC#Cc1ccc2c(c1)O[C@@H](CN(C)C(=O)Nc1ccccc1F)[C@@H](C)CN([C@@H](C)CO)S2(=O)=O	–	–	·	–	–	–
CO[C@H]1O[C@H](CO)[C@@H](OC(=O)Nc2ccccc2)[C@H](OC(=O)Nc2ccc3c(c2)OCO3)[C@@H]1OC(=O)Nc1ccc2c(c1)OCO2	–	–	·	–	27	·
CCOc1ccc(C(=O)CCC(=O)NCC(=O)Nc2ccc(F)c(F)c2F)cc1	–	–	·	–	–	–
COc1cc(CN2CCCC(C(=O)c3ccc(C(C)(C)C)cc3)C2)cc(OC)c1O (stereo not drawn)	–	25.8	–	–	–	–
CSc1nc(Cl)c(Br)c(Nc2c[nH]c(=O)[nH]c2=O)n1	–	52	–	–	–	·
O=C(NC1CCCC1)N1CC2(C1)[C@H](c1ccccc1)[C@@H](CO)N2CC1CCOCC1	·	38.1	·	·	–	–
COc1ccc(NC(=O)c2ccc(COc3ccccc3OC)o2)cc1OC	–	·	–	·	·	–
C#CCNC(=O)C[C@@H]1C[C@@]2(C(=O)OCC)CCC=C2N(Cc2cccc3ccccc23)C1=O	·	–	·	–	–	–
Cc1ccccc1S(=O)(=O)N1CC[C@H]2[C@@H](CO)N(C)c3ccc(Br)cc3[C@H]21	–	143	·	·	·	–
CC(C)NC(=O)Nc1ccc2c(c1)CC(=O)N([C@H](C)CO)C[C@H](C)[C@H](CN(C)C(=O)Nc1ccc(F)cc1)O2	–	–	·	–	–	–
Nc1nc2c(ncn2[C@@H]2O[C@H](CNCc3ccc(F)c(N4CCOCC4)c3)[C@@H](O)[C@H]2O)c(=O)[nH]1	–	26	·	–	–	·
C[C@@H]1CN([C@@H](C)CO)C(=O)c2cc(NC(=O)Nc3ccccc3)ccc2O[C@H]1CN(C)Cc1ccc(C(F)(F)F)cc1	–	21.4	·	–	–	–
Cc1cc(Cl)ccc1C(=O)C1CCCN(C(=O)c2n[nH]c3c2CCCC3)C1 (stereo not drawn)	·	–	–	–	–	–
C[C@H]1CN([C@@H](C)CO)C(=O)c2cccc(NC(=O)CCCCCC(=O)Nc3ccccc3N)c2O[C@H]1CN(C)S(=O)(=O)c1cccs1	·	55	·	–	–	–
COc1ccc(C2CC(=O)c3c(O)cc(O)cc3O2)cc1O (stereo not drawn)	–	23.5	–	–	–	·
CCN(CC)C(=O)n1c(Cc2ccccc2)nc2ccccc21	–	–	–	–	–	48
O=C(CSc1nc(=O)[nH]c2c1CCCC2)Nc1ccc(F)cc1F	–	41	–	–	–	–
COc1ccc(C[C@H]2CCn3cc(nn3)COC[C@H](CC(C)C)NC2=O)cc1	·	–	·	–	–	–
SMILES	RAD54 inh	DENV2 CPE	dFosB activator	RAD52 inh	MLL AF4-AF9 inh	GSIS activator
Nc1nc(NCC(=O)O)nc(NCc2ccccc2)c1[N+](=O)[O-]	–	–	–	–	–	–
COc1cccc(S(=O)(=O)N[C@@H]2C=C[C@H](CC(=O)NCc3ccc(F)cc3)O[C@H]2CO)c1	–	–	·	–	–	–
CCCC(=O)Nc1cc(OC)c(NC(=S)Nc2ccc(CC)cc2)cc1OC	–	–	–	–	–	–
C/C(=N/NC(=O)CNc1ccc(C)cc1)c1ccc(Br)s1	–	–	–	–	–	–
CC(=O)C1=C(S(=O)(=O)c2ccc(C)cc2)CS(=O)(=O)C1	·	–	–	–	–	124
COc1ccc(NC(=O)Nc2cccc3c2O[C@H](CN(C)CC2CCCCC2)[C@@H](C)CN([C@H](C)CO)C3=O)cc1	–	–	·	–	–	–
Cc1noc(C)c1NC(=O)Nc1ccc2c(c1)C(=O)N([C@H](C)CO)C[C@H](C)[C@H](CN(C)CC1CCCCC1)OCCCC[C@@H](C)O2	–	–	·	–	–	–
C(=C\c1nccc2c1[nH]c1ccccc12)/c1ccccc1	·	–	42	–	–	–
COc1ccccc1CN(C)C[C@H]1OCc2ccccc2-c2c(n(C)c3ccccc23)C(=O)N([C@H](C)CO)C[C@H]1C	·	27	·	–	–	–
C[C@H]1CN([C@@H](C)CO)C(=O)c2cc(C3=CCCC3)cnc2O[C@@H]1CN(C)C(=O)C1CC1	·	·	·	·	·	–
Cc1cccc(S(=O)(=O)N2CCCCN3[C@@H](CO)[C@@H](c4ccc(C#CC(C)C)cc4)[C@@H]3C2)c1	–	–	·	–	–	57
COc1ccc(N/C(N)=N/c2nc(C)cc(C)n2)c(OC)c1	·	–	–	–	–	–
Cc1cc(-n2c(SCC(=O)Nc3ccc(F)c(F)c3)nc3n[nH]c(C)c3c2=N)ccc1Cl	–	–	–	–	–	250
C[C@H](CO)N1C[C@H](C)[C@@H](CN(C)Cc2ccccc2C(F)(F)F)OCc2ccccc2-c2c(n(C)c3ccccc23)C1=O	·	–	·	–	–	–
CCOC(=O)CNC(=O)CSc1ccc2nnc(-c3ccc(F)cc3)n2n1	·	–	–	–	–	–
COCC#Cc1ccc([C@H]2[C@H]3CN(S(=O)(=O)c4cccc(OC)c4)CCCCN3[C@H]2CO)cc1	–	23	·	–	–	–
Cn1cnc(S(=O)(=O)N2C[C@H](O)COC[C@H]3O[C@@H](CC(=O)N4CCN(c5ccccc5)CC4)CC[C@@H]32)c1	–	–	·	–	–	–
COc1cccc(NC(=O)COc2cccc3c2CCNC3=O)c1	–	28	–	–	–	–
O=C(C[C@@H]1CC[C@@H]2[C@H](COC[C@@H](O)CN2C(=O)c2ccccc2)O1)N1CCOCC1	–	–	·	–	–	–
COc1ccc(CCN2CC(C(=O)NCCc3ncccc3C)CCC2=O)cc1 (stereo not drawn)	–	33.9	·	–	–	–
C[C@H](CO)N1C[C@H](C)[C@@H](CN(C)C)OCCCC[C@H](C)Oc2ccc(NC(=O)Cc3ccccc3)cc2C1=O	–	–	·	–	–	–
CO[C@H](C(=O)N(C)C[C@H]1OCc2ccccc2-c2c(n(C)c3ccccc23)C(=O)N([C@@H](C)CO)C[C@@H]1C)c1ccccc1	–	26	·	–	–	–
